According to PubChem BioAssay (NCI):
The panel holds about 83,000 compounds, 20% with a hit somewhere; the sample as a whole holds those more often.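 Interpretation: 100, growth as untreated; towards 0, rising growth inhibition; 0, no net growth; 0 to -100, cell death. Compounds scoring below 10 were considered active.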 Calls of active or inactive are those of the source.

Columns and labels:
Assay in all cases: NCI-60 one-dose screen, 48 h (100 = growth as untreated, 0 = no growth, -100 = all killed)
Settings in all cases: 10 µM unless noted
SR leukemia = test system: SR leukemia
RPMI-8226 leukemia = test system: RPMI-8226 leukemia
OVCAR-8 ovarian = test system: OVCAR-8 ovarian
OVCAR-5 ovarian = test system: OVCAR-5 ovarian
OVCAR-4 ovarian = test system: OVCAR-4 ovarian
SK-OV-3 ovarian = test system: SK-OV-3 ovarian
IGROV1 ovarian = test system: IGROV1 ovarian
OVCAR-3 ovarian = test system: OVCAR-3 ovarian
NCI/ADR-RES ovarian = test system: NCI/ADR-RES ovarian
T-47D breast = test system: T-47D breast
BT-549 breast = test system: BT-549 breast
MDA-MB-435 melanoma = test system: MDA-MB-435 melanoma
MCF7 breast = test system: MCF7 breast
HCT-116 colon = test system: HCT-116 colon
HCC-2998 colon = test system: HCC-2998 colon
KM12 colon = test system: KM12 colon
MDA-MB-468 breast = test system: MDA-MB-468 breast

Measured: growth

COc1cc(/C=C/C(=O)c2nnn(-c3ccc(Cl)cc3)c2C)cc(OC)c1OC
active: SR leukemia 5.48% | RPMI-8226 leukemia -7.65% | NCI/ADR-RES ovarian 8.27% | MDA-MB-435 melanoma 2.83% | MCF7 breast 8.67% | MDA-MB-468 breast -20.7%
inactive: OVCAR-8 ovarian 31.8% | OVCAR-5 ovarian 47.8% | OVCAR-4 ovarian 34.7% | SK-OV-3 ovarian 59.4% | IGROV1 ovarian 59.3% | OVCAR-3 ovarian 22.9% | T-47D breast 43.2% | BT-549 breast 36.8% | HCT-116 colon 26.2% | HCC-2998 colon 23.1% | KM12 colon 20.8%

O=C(/C=C/c1ccc(-c2ccccc2)cc1)c1nc2ccccc2n1Cc1ccc(Br)cc1
inactive: RPMI-8226 leukemia 14.1% | OVCAR-8 ovarian 43.9% | OVCAR-5 ovarian 74.7% | OVCAR-4 ovarian 50% | SK-OV-3 ovarian 85.3% | IGROV1 ovarian 63.6% | OVCAR-3 ovarian 45% | NCI/ADR-RES ovarian 47.1% | BT-549 breast 41.7% | MDA-MB-435 melanoma 61.9% | MCF7 breast 21.3% | HCT-116 colon 24% | HCC-2998 colon 62.6% | KM12 colon 74.3% | MDA-MB-468 breast 49.6%
active: SR leukemia 2.11% | T-47D breast 7.98%

CSc1ccc(NC(=O)c2ccc3nn(/C(C#N)=C/c4ccccn4)nc3c2)cc1
active: SR leukemia -6.88% | RPMI-8226 leukemia -35.4% | OVCAR-8 ovarian -44.2% | OVCAR-5 ovarian -87.6% | OVCAR-4 ovarian -57.2% | SK-OV-3 ovarian -2.79% | IGROV1 ovarian -87.4% | OVCAR-3 ovarian -85% | NCI/ADR-RES ovarian -35.7% | T-47D breast -39.9% | BT-549 breast -97.9% | MDA-MB-435 melanoma -70.8% | MCF7 breast -78.6% | HCT-116 colon -73.9% | HCC-2998 colon -100% | KM12 colon -68% | MDA-MB-468 breast -94%

CC(=O)Oc1ccccc1C(=O)[Se]C(=NC1CCCCC1)NC1CCCCC1
active: SR leukemia -15.7% | RPMI-8226 leukemia 4.77% | OVCAR-8 ovarian -81.8% | OVCAR-5 ovarian -89.6% | OVCAR-4 ovarian -85.9% | SK-OV-3 ovarian -99.1% | IGROV1 ovarian -94% | OVCAR-3 ovarian -71.6% | NCI/ADR-RES ovarian -63.3% | T-47D breast -43.3% | BT-549 breast -91.7% | MDA-MB-435 melanoma -77.2% | MCF7 breast -82.1% | HCT-116 colon -69.9% | HCC-2998 colon -92.6% | KM12 colon -67.8% | MDA-MB-468 breast -77.8%

O=C(O)c1ccc(-c2ccc(/C=N/NC(=O)c3[nH]c4ccc(Br)cc4c3-c3ccccc3)o2)cc1
active: SR leukemia 5.35% | OVCAR-8 ovarian -15.4% | OVCAR-3 ovarian 1.4% | BT-549 breast -7.86% | MDA-MB-435 melanoma -49.6% | MCF7 breast 9.15% | HCT-116 colon 9.56% | HCC-2998 colon 5.76% | MDA-MB-468 breast -12.4%
inactive: RPMI-8226 leukemia 14.8% | OVCAR-5 ovarian 75.9% | OVCAR-4 ovarian 38% | SK-OV-3 ovarian 41.1% | IGROV1 ovarian 17.8% | NCI/ADR-RES ovarian 18.1% | T-47D breast 15.1% | KM12 colon 11.9%

O=C(O)c1cccc(-c2ccc(/C=N/NC(=O)c3[nH]c4ccc(Br)cc4c3-c3ccccc3)o2)c1
inactive: SR leukemia 21.1% | RPMI-8226 leukemia 96.5% | OVCAR-8 ovarian 66.4% | OVCAR-5 ovarian 107% | OVCAR-4 ovarian 73% | SK-OV-3 ovarian 110% | IGROV1 ovarian 85% | OVCAR-3 ovarian 17.1% | NCI/ADR-RES ovarian 73.7% | T-47D breast 55.3% | BT-549 breast 34.7% | MDA-MB-435 melanoma 43.9% | MCF7 breast 53.1% | HCT-116 colon 66.2% | HCC-2998 colon 84.8% | KM12 colon 79.3%
active: MDA-MB-468 breast -12.6%

N#Cc1c(-c2cccc(Cl)c2Cl)cc(-c2ccc3ccccc3c2)[nH]c1=O
inactive: SR leukemia 67.4% | RPMI-8226 leukemia 68.3% | OVCAR-8 ovarian 41.5% | OVCAR-5 ovarian 77.4% | SK-OV-3 ovarian 99.7% | IGROV1 ovarian 65.1% | OVCAR-3 ovarian 31.6% | NCI/ADR-RES ovarian 42.4% | T-47D breast 37.6% | MDA-MB-435 melanoma 94.9% | MCF7 breast 52.9% | HCC-2998 colon 75.6% | KM12 colon 98.4% | MDA-MB-468 breast 71.4%
active: OVCAR-4 ovarian 4.49% | BT-549 breast -5.5% | HCT-116 colon 2.78%

CC1=C(C(=O)c2ccccc2)C(c2cccc(Cl)c2Cl)n2c(nc3ccccc32)N1 (centres undefined)
active: MDA-MB-468 breast -38.3%
inactive: SR leukemia 39.2% | RPMI-8226 leukemia 86% | OVCAR-8 ovarian 26.3% | OVCAR-5 ovarian 60.3% | OVCAR-4 ovarian 65.2% | SK-OV-3 ovarian 33.7% | IGROV1 ovarian 77.7% | OVCAR-3 ovarian 35.5% | NCI/ADR-RES ovarian 19.1% | T-47D breast 76.6% | BT-549 breast 52.4% | MDA-MB-435 melanoma 72.1% | MCF7 breast 26.7% | HCT-116 colon 50.1% | HCC-2998 colon 88% | KM12 colon 92%

CSc1ccc(C(=O)Nc2ccc3nnn(/C(C#N)=C/c4ccccn4)c3c2)cc1
active: SR leukemia -9.41% | RPMI-8226 leukemia -40.8% | OVCAR-5 ovarian -77.4% | IGROV1 ovarian -44.9% | OVCAR-3 ovarian -30.8% | T-47D breast -45.3% | BT-549 breast -67.9% | MDA-MB-435 melanoma -20.9% | MCF7 breast -79% | HCT-116 colon -5.03% | HCC-2998 colon -76.3% | KM12 colon -57.1% | MDA-MB-468 breast -69.1%
inactive: OVCAR-8 ovarian 10% | OVCAR-4 ovarian 37% | SK-OV-3 ovarian 64.4% | NCI/ADR-RES ovarian 11.2%

N#Cc1c(-c2ccccc2Cl)cc(-c2c[nH]c3ccccc23)[nH]c1=O
inactive: RPMI-8226 leukemia 70.7% | OVCAR-8 ovarian 87.4% | OVCAR-5 ovarian 82.1% | OVCAR-4 ovarian 69.6% | SK-OV-3 ovarian 87.8% | IGROV1 ovarian 78.5% | OVCAR-3 ovarian 93.8% | NCI/ADR-RES ovarian 82.3% | T-47D breast 65% | BT-549 breast 73.9% | MDA-MB-435 melanoma 23.6% | MCF7 breast 50.9% | HCT-116 colon 52.4% | HCC-2998 colon 73.1% | KM12 colon 71% | MDA-MB-468 breast 20.7%
active: SR leukemia 9.99%

C=C1CC[C@@H]2[C@]3(C)COC(c4cn(-c5ccccc5)nc4-c4cccc([N+](=O)[O-])c4)O[C@@H]3CC[C@@]2(C)[C@@H]1C/C=C1/C(=O)OC[C@H]1O (some centres undefined)
inactive: OVCAR-4 ovarian 14% | SK-OV-3 ovarian 93% | OVCAR-3 ovarian 15.1%
active: SR leukemia -16.7% | RPMI-8226 leukemia -42.4% | OVCAR-8 ovarian -38.1% | OVCAR-5 ovarian -24.1% | IGROV1 ovarian -25% | NCI/ADR-RES ovarian -42.6% | T-47D breast -42.4% | BT-549 breast -55.9% | MDA-MB-435 melanoma -26.4% | MCF7 breast 2.33% | HCT-116 colon -13.7% | HCC-2998 colon -86% | KM12 colon 7.66% | MDA-MB-468 breast -69.7%

CC1=C(C(=O)OCc2ccccc2)C(c2ccc(-n3cncn3)cc2)n2c(nc3ccccc32)N1 (centres undefined)
inactive: SR leukemia 18% | RPMI-8226 leukemia 35.4% | OVCAR-8 ovarian 86.6% | OVCAR-5 ovarian 79.3% | OVCAR-4 ovarian 83.2% | SK-OV-3 ovarian 73.8% | IGROV1 ovarian 62.2% | OVCAR-3 ovarian 24.2% | NCI/ADR-RES ovarian 41.5% | T-47D breast 65.1% | BT-549 breast 52.9% | MCF7 breast 13.1% | HCT-116 colon 41.3% | HCC-2998 colon 75.4% | KM12 colon 39.5%
active: MDA-MB-435 melanoma -12.5% | MDA-MB-468 breast -18.8%

CCOC(=O)C1=C(N)N(c2ccccc2)C2=C(C(=O)CC(C)(C)C2)C1c1cccc(Cl)c1Cl (centres undefined)
inactive: SR leukemia 56.3% | RPMI-8226 leukemia 50.7% | OVCAR-8 ovarian 59.4% | OVCAR-5 ovarian 87.6% | OVCAR-4 ovarian 65.8% | SK-OV-3 ovarian 82% | IGROV1 ovarian 83.6% | OVCAR-3 ovarian 87.4% | NCI/ADR-RES ovarian 51% | T-47D breast 71.6% | BT-549 breast 68.8% | MDA-MB-435 melanoma 87.8% | MCF7 breast 60% | HCT-116 colon 40.1% | HCC-2998 colon 86.9% | KM12 colon 76.6% | MDA-MB-468 breast 47.8%

COc1cc(-c2cc(-c3cccc(OCC(=O)O)c3)[nH]c(=O)c2C#N)cc(OC)c1OC
inactive: SR leukemia 83.6% | RPMI-8226 leukemia 98.6% | OVCAR-8 ovarian 102% | OVCAR-5 ovarian 96.8% | OVCAR-4 ovarian 98.2% | SK-OV-3 ovarian 100% | IGROV1 ovarian 109% | OVCAR-3 ovarian 110% | NCI/ADR-RES ovarian 104% | T-47D breast 103% | BT-549 breast 100% | MDA-MB-435 melanoma 106% | MCF7 breast 97.1% | HCT-116 colon 92.8% | HCC-2998 colon 110% | KM12 colon 105% | MDA-MB-468 breast 96.7%

C[C@H](Nc1nc(NCCc2ccccc2)nc2ccccc12)c1ccccc1
active: SR leukemia -64.3% | RPMI-8226 leukemia -37.5% | OVCAR-8 ovarian -78.6% | OVCAR-5 ovarian -92.2% | OVCAR-4 ovarian -31.4% | SK-OV-3 ovarian -88.9% | IGROV1 ovarian -84.6% | OVCAR-3 ovarian -70.1% | NCI/ADR-RES ovarian -73.9% | T-47D breast -55.1% | BT-549 breast -86.9% | MDA-MB-435 melanoma -88.5% | MCF7 breast -87.4% | HCT-116 colon -83.7% | HCC-2998 colon -98.7% | KM12 colon -77.2% | MDA-MB-468 breast -96.3%

C=C1CC[C@@H]2[C@]3(C)COC(c4cn(-c5ccccc5)nc4-c4ccccc4)O[C@@H]3CC[C@@]2(C)[C@@H]1C/C=C1/C(=O)OC[C@H]1O (some centres undefined)
inactive: SK-OV-3 ovarian 12.6%
active: SR leukemia -32.7% | RPMI-8226 leukemia -10.3% | OVCAR-8 ovarian -49.5% | OVCAR-5 ovarian -50.5% | OVCAR-4 ovarian -30.4% | IGROV1 ovarian -76.7% | OVCAR-3 ovarian -77.8% | NCI/ADR-RES ovarian -69.4% | T-47D breast -62.9% | BT-549 breast -88.9% | MDA-MB-435 melanoma -65.9% | MCF7 breast -9.94% | HCT-116 colon -97.5% | HCC-2998 colon -97.7% | KM12 colon -56.2% | MDA-MB-468 breast -90.1%

COc1cc(-c2ccc(/C=N/NC(=O)c3[nH]c4ccc(Br)cc4c3-c3ccccc3)s2)cc(OC)c1OC
inactive: SR leukemia 79% | RPMI-8226 leukemia 61.1% | OVCAR-8 ovarian 80.7% | OVCAR-5 ovarian 101% | OVCAR-4 ovarian 93.7% | SK-OV-3 ovarian 99.6% | IGROV1 ovarian 95.6% | OVCAR-3 ovarian 107% | NCI/ADR-RES ovarian 71.7% | T-47D breast 73.9% | BT-549 breast 85.9% | MDA-MB-435 melanoma 92.2% | MCF7 breast 72.1% | HCT-116 colon 68.2% | HCC-2998 colon 101% | KM12 colon 82.3% | MDA-MB-468 breast 96.7%
